DRV1 agonist: agonists of human resolvin D1 receptor DRV1 (GPR32); AID 1346428; activation, % at 76.9 µM; O75388; CHO-K1 GPR32 beta-arrestin PathHunter luminescence, 90 min; zero percent set by DMSO-only wells; 2.5% of 48,000 active;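 active means activation of at least 60% and not above a set upper limit, about 1 call in 100 departs from these limits; inconclusive means activation of 40% to 60%, or above that upper limit; inactive means activation under 40%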
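Beta-arrestin recruitment read-out: luminescence from complemented beta-Gal in CHO-K1 GPR32 PathHunter cells, measured 1 h after detection reagent at ambient temperature following 90 min compound exposure at 37 °C; DMSO served as basal (EC0) control.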
NTMT1 inhibitor: NTMT1 methyltransferase inhibition | NTMT1 MTase-Glo SAH luminescence, purified enzyme | Potency, µM (doses to about 114 µM), usual class: inhibitors | 2.5% of 59,000 active; further: nearly all actives have a fitted effect of over 65% in size
GALC G270D up: galactocerebrosidase G270D activity enhancement, cell-based | P54803 | 145M-Twi-hGALC-G270D cells (Twitcher mouse brain line with human GALC G270D), HMU-beta-Gal fluorescence, 48 h | Potency, µM (doses to about 57.5 µM), hits mostly activators | 0.1% of 45,000 active | AID 1159614; further: nearly all actives have a fitted effect of over 65% in size
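Live 145M-Twi cells (Twitcher mouse brain-derived, GALC-null) stably expressing human GALC-G270D, with a wild-type GALC line, were compound-treated. Residual GALC activity was then read as fluorescence from 0.1 mM final HMU-β-gal at pH 5.2; higher signal means activation.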
GALK inh: inhibits human galactokinase | AID 1347072 | 44,000 tested, under 10 active | P51570 | recombinant GALK, Kinase-Glo ATP luminescence, 1 h | Potency, µM (titrated, usually from 57.5 µM), hits mostly inhibitors
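Luminescent ATP-depletion readout (Kinase-Glo Plus) after 1 h room-temperature incubation of human GALK (5 nM) with galactose 100 µM and ATP 35 µM, pH 8.0 HEPES/Mg2+ buffer; compounds tested in qHTS format.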
B2AR arrestin ag: ADRB2 beta-arrestin recruitment. P07550. HTLA Tango cells, beta-arrestin recruitment, luciferase luminescence, 18 h. Potency, µM (highest dose often 46.1 µM), most hits filed as activators. 44,000 tested, under 10 active. AID 1347077
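First, Tango cells carrying beta2-AR and beta-arrestin fusions received compound up to 46 microM. After 18 hr at 37 degrees C, luciferase substrate was added for 15 minutes, then luminescence gave %Activity for curve fitting.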
DYRK1A KinaseGlo: inhibitors of human DYRK1A kinase; shares compounds with NTMT1 inhibitor; recombinant DYRK1A, Kinase-Glo ATP depletion luminescence; Potency, µM (highest dose often 76.9 µM), usual class: inhibitors; 80% of 100 active; AID 2705
Sfp qHTS opt: inhibits purified B. subtilis Sfp PPTase; shares compounds with NTMT1 inhibitor; purified Sfp PPTase enzyme activity, qHTS; Potency, µM (titrated, usually from 114 µM), most hits filed as inhibitors; AID 540350; 78% of 230 active
Bsub HM489 growth: reduces growth of B. subtilis HM489 strain; shares compounds with NTMT1 inhibitor; B. subtilis HM489 (acpS-) growth, BacTiter-Glo, 5 h; Potency, µM (top dose mostly 114 µM), usual class: inhibitors; 50% of 220 active
Sfp PPTase gel: inhibits B. subtilis Sfp PPTase in gel assay; shares compounds with NTMT1 inhibitor; purified Sfp PPTase, gel-based product detection; Potency, µM (doses to about 250 µM), most hits filed as inhibitors; 54% of 220 active
Sfp inh SAR2: inhibitors of Bacillus subtilis Sfp PPTase, SAR round 2. shares compounds with NTMT1 inhibitor. purified Sfp enzyme, PPTase activity, qHTS. Potency, µM (series often up to 57.1 µM), usual class: inhibitors. 87% of 230 active
HSD17B4 counter: HSD17B4 (human) inhibition, HPGD counter-screen; Potency, µM (doses to about 57.1 µM), hits mostly inhibitors; purified HSD17B4, estradiol/NAD+, NADH fluorescence; shares compounds with NTMT1 inhibitor; 10% of 230 active; AID 743187
ALDH1A1 counter: counter-screen for HPGD inhibitors: human ALDH1A1 inhibition; shares compounds with NTMT1 inhibitor; recombinant ALDH1A1, NADH fluorescence, propionaldehyde/NAD+; Potency, µM (highest dose often 57.1 µM), usual class: inhibitors; 93% of 230 active
Target sequence (P00352 whole entry, looked up): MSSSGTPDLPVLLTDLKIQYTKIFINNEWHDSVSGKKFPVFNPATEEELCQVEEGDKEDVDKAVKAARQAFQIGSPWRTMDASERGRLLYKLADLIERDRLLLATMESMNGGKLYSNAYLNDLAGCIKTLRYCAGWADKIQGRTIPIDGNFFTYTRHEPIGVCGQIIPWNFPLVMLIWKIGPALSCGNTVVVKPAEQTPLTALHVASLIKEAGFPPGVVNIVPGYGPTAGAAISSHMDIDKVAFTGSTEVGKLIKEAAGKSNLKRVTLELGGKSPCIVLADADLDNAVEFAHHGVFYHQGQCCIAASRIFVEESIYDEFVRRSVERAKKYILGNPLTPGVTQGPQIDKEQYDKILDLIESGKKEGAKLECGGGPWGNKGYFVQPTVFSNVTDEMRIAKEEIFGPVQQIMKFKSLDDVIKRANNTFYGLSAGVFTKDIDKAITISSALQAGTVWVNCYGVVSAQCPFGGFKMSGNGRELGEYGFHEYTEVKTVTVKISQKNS
NNMT inh: blocks human NNMT methyltransferase; shares compounds with NTMT1 inhibitor; Potency, µM (series often up to 57.1 µM), actives largely listed as inhibitors; NNMT MTase-Glo luminescence, SAH detection; 10% of 120 active
Hits are given with their value; i = inactive; ? = inconclusive; nt = no result shown; ! = repeats disagree; [ ] = remark or other dose. The list is not random: actives were taken first. Their share in the collection is about 3.6%. Unless noted, the call rests on the fitted dose curve; in most records, active means well fitted curve in the direction sought with a large enough effect; inconclusive means small, poorly fitted or top-dose-only effect, or another doubt; inactive means no such curve, though single readings can be large; an effect the other way counts as inactive or inconclusive.

SMILES	DRV1 agonist	NTMT1 inhibitor	GALC G270D up	GALK inh	B2AR arrestin ag	others
C[C@H](Nc1nc(N[C@H](C)C(F)(F)F)nc(-c2cccc(Cl)n2)n1)C(F)(F)F	nt	i	nt	nt	nt
CN(C)CCCn1cc(C2=C(c3c[nH]c4ccccc34)C(=O)NC2=O)c2ccccc21	nt	25.1µM	nt	nt	nt	NNMT inh=?
NCCOc1cc(C(=O)Nc2cc(OCCN)c3ccccc3n2)nc(C(=O)Nc2cc(OCCN)c3ccccc3n2)c1	nt	22µM	nt	nt	nt	NNMT inh=i
Cc1cc(C)nc(Nc2nnc(N3CCN(c4cccc(C(F)(F)F)c4)CC3)s2)c1	nt	i	nt	nt	nt	Sfp qHTS opt=?;Bsub HM489 growth=41.8µM;Sfp PPTase gel=i;Sfp inh SAR2=14.5µM;HSD17B4 counter=i;ALDH1A1 counter=21.5µM
Cc1cc(C)nc(NC(=S)N2CCN(c3nccs3)CC2)c1	nt	?	nt	nt	nt	Sfp qHTS opt=?;Bsub HM489 growth=i;Sfp PPTase gel=20µM!;Sfp inh SAR2=4.08µM!;HSD17B4 counter=i;ALDH1A1 counter=10.8µM
Cc1ccc([S+](=O)([O-])n2cc(Cc3ccc(-c4ccccc4)cc3)c3ccccc32)cc1	nt	i	nt	nt	nt
Cc1cc(C)nc(NC(=S)N2CCN(c3nncs3)CC2)c1	nt	i	nt	nt	nt	Sfp qHTS opt=13.2µM;Bsub HM489 growth=?;Sfp PPTase gel=31.6µM;Sfp inh SAR2=2.29µM;HSD17B4 counter=i;ALDH1A1 counter=21.5µM
CN(C)c1ccc(CNC(=O)c2ccc3nc(Cc4ccccc4)oc3c2)cc1	i	i	i	i	i
CCOC(=O)c1ccc(-c2ccc3ncnc(NCc4ncc[nH]4)c3c2)o1	nt	i	nt	nt	nt	DYRK1A KinaseGlo=2.32µM
CONC(=O)Nc1ccc(-c2sc3c(c2CN(C)Cc2ccccc2)c(=O)n(-c2ccccc2)c(=O)n3Cc2c(F)cccc2F)cc1	nt	i	nt	nt	nt
Brc1ccccc1-c1nc(NCc2ccc(-c3cccnc3)cc2)c2ccccc2n1	nt	i	nt	nt	nt
Fc1cc(-c2cccc3ncc(-c4cnn(C5CCNCC5)c4)nc23)cc(F)c1CN1CCOCC1	nt	17.8µM!	nt	nt	nt	NNMT inh=i
O=C([C@@H]1CCCN(c2ccc3[nH]c(C4(n5cc(Cl)cn5)CC4)nc3n2)C1)N1CCCC1	nt	?	nt	nt	nt	NNMT inh=i
COc1cc2ncnc(Nc3ccc(Oc4ccccc4)cc3)c2cc1OC	nt	i	nt	nt	nt
Cc1cc(O)c(-c2ccc([C@@H](C)CN(C)C)cc2)c2c1[nH]c(=O)c1sccc12	nt	25.1µM	nt	nt	nt	NNMT inh=?
Cc1cc(C)nc(/N=C(\NC#N)N2CCN(c3cccc(C(F)(F)F)c3)CC2)c1	nt	i	nt	nt	nt	Sfp qHTS opt=?;Bsub HM489 growth=41.8µM;Sfp PPTase gel=?;Sfp inh SAR2=?;HSD17B4 counter=i;ALDH1A1 counter=24.1µM
CC(=O)O[C@@H]1[C@H](O[C@@H]2OC[C@](O)(CO)[C@H]2O)[C@@H](O[C@@H]2O[C@@H](C)[C@H](O)[C@@H](O[C@@H]3O[C@H](CO)[C@@H](O)[C@H](O)[C@H]3O)[C@H]2O)[C@H](OC(=O)[C@]23CCC(C)(C)C[C@H]2C2=CCC4[C@@]5(C)C[C@H](O)[C@H](O[C@@H]6O[C@H](C(=O)O)[C@@H](O)[C@H](O)[C@H]6O)[C@@](C)(C(=O)O)C5CC[C@@]4(C)[C@]2(C)CC3)O[C@@H]1C (stereo not given in full)	nt	i[6.45 µM]	nt	nt	nt
Cc1nc(CN(C)c2ncnc3ccc(-c4ccc5c(c4)OCO5)cc23)cs1	nt	7.9µM	nt	nt	nt	DYRK1A KinaseGlo=0.041µM
COc1ccc(NC(=O)C2CCN(S(=O)(=O)c3ccc4c(c3)CCCC(=O)N4)CC2)c(OC)c1	i	i	i	i	i
CCOC(=O)c1ccoc1-c1ccc2ncnc(NCc3csc(C)n3)c2c1	nt	i	nt	nt	nt	DYRK1A KinaseGlo=i

Compound activity as filed in PubChem.
